Source: the supplement of paper PMC7156485
± gives the standard deviation of the averaged measurements.

Test system: TDF
Test: cell number relative to DMSO (% of DMSO); higher = more cells (less growth inhibition / toxicity)
Details: concentration: 10 µM; 24 h
Summary of the method: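 After 24 h at 37 °C with compounds at 10 µM, in triplicate, HCC1569 and TDF cells were fixed with 3.7% formaldehyde. Immunostaining used a rabbit anti-H1.0 antibody and an AlexaFluor 647 secondary, with DAPI, and six fields per well were imaged at ×10. H1.0 nuclear intensity or cell number is presented as percent of the plate control, from the median of replicates, with HCC1569 values smoothed for positional effects.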
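Also: TDF denotes transformed human dermal fibroblasts of mesenchymal origin.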

SMILES | cell number
CC(C)C1C(=O)OC2CCN3CC=C(COC(=O)C(C)(O)C1(C)O)C23 (centres undefined) [Trichodesmine] | 103
CC(O)(CS(=O)(=O)c1ccc(F)cc1)C(=O)Nc1ccc(C#N)c(C(F)(F)F)c1 (centres undefined) [Bicalutamide] | 104
Br.CC(Cc1ccc(O)cc1)NCC(O)c1cc(O)cc(O)c1 (centres undefined) [Fenoterol hydrobromide] | 105
NC(Cn1oc(=O)[nH]c1=O)C(=O)O (single isomer, unassigned; (+)) [(+)-Quisqualic acid] | 94.1
COc1ccc2c(c1OC)C(=O)OC2C1c2cc3c(cc2CCN1C)OCO3 (single isomer, unassigned; (+)) [(+)-Hydrastine] | 104
CNc1ccc2oc(CC3OC4(CCC3C)OC(C(C)C(=O)c3ccc[nH]3)C(C)CC4C)nc2c1C(=O)O (centres undefined) [Calcimycin] | 23.3
CCC=CCC(C=CC=CCC=CCC=CCCCC(=O)O)OO (centres undefined) | 92.8
Cl.Cl.Clc1ccc(N2CC3CCC(C2)N3)nn1 | 110
Nc1ncnc2c1ncn2C1OC(COP(=O)(O)CP(=O)(O)OP(=O)([O-])[O-])C(O)C1O.[Li+].[Li+] (stereo not drawn) [alpha,beta-Methylene adenosine 5'-triphosphate dilithium] | 109
Cc1cc2c(C(C)C)c(O)c(O)c(C=O)c2c(O)c1-c1c(C)cc2c(C(C)C)c(O)c(O)c(C=O)c2c1O [Gossypol] | 99.6 ± 5.5
C#C[C@]1(O)CC[C@H]2[C@@H]3CC[C@H]4Cc5nc6nc7ccccc7n6cc5C[C@]4(C)[C@H]3CC[C@@]21C | 88.1
COC(=O)c1cc2c(cn1)[nH]c1ccccc12 [Methyl beta-carboline-3-carboxylate] | 105
COC1C(O)C(C)OC(OC2CCC3(C=O)C(CCC4C3CCC3(C)C(C5=CC(=O)OC5)CCC43O)C2)C1O (centres undefined) [Peruvoside] | 44
CCN1CC2(C)CCC(OC)C34C5CC6CCC(O)(C5C(=O)O6)C(C(O)C23)C14 (centres undefined) [Heteratisine] | 105
C[N+](C)(C)CC#CCOC(=O)Nc1cccc(Cl)c1.[Cl-] | 99.2
COCC1OC(=O)c2coc3c2C1(C)C1=C(C3=O)C2CCC(=O)C2(C)CC1OC(C)=O (centres undefined) [Wortmannin] | 91.8
CNCCc1c[nH]c2ccc(O)cc12.O=C(O)C(=O)O [N-omega-Methyl-5-hydroxytryptamine oxalate salt] | 103
Br.CCCN(CCC)CCc1ccc(O)c(O)c1 [Dipropyldopamine hydrobromide] | 104
Cl.Cl.c1ccc(CCCN2CCN(CCOC(c3ccccc3)c3ccccc3)CC2)cc1 | 91.5
CN1CC(C(=O)NC2(C)OC3(O)C4CCCN4C(=O)C(Cc4ccccc4)N3C2=O)CC2c3cccc4[nH]cc(c34)CC21.CS(=O)(=O)O (centres undefined) [Dihydroergotamine methanesulfonate] | 108
Cl.Clc1cc(I)cc(Cl)c1NC1=NCCN1 [p-Iodoclonidine hydrochloride] | 101
CC(C)C1(NC(=O)C2CC3c4cccc5[nH]cc(c45)CC3N(C)C2)OC2(O)C3CCCN3C(=O)C(Cc3ccccc3)N2C1=O.CS(=O)(=O)O (centres undefined) [Dihydroergocristine mesylate] | 110
CNC(=O)Oc1ccc2c(c1)C1(C)CCN(C)C1N2C (single isomer, unassigned; (-)) [(-)-Physostigmine] | 118
NC(=O)CN1CC(O)CC1=O (centres undefined) [Oxiracetam] | 111
CC(C)C1(NC(=O)C2C=C3c4cccc5[nH]cc(c45)CC3N(C)C2)OC2(O)C3CCCN3C(=O)C(Cc3ccccc3)N2C1=O (centres undefined) [Ergocristine] | 109
CCC(C(N)=O)N1CCCC1=O (centres undefined) [Levetiracetam] | 105
C=CCN1CCC23c4c5ccc(O)c4OC2C(=NN=C2CCC4(O)C6Cc7ccc(O)c8c7C4(CCN6CC=C)C2O8)CCC3(O)C1C5 (centres undefined) [Naloxonazine] | 89
Br.C#CCOC(=O)C1=CCCN(C)C1 [Arecaidine propargyl ester hydrobromide] | 98.1
CS(=O)(=O)O.Oc1ccc2c3c1OC1c4oc5ccccc5c4CC4(O)C(C2)N(CC2CC2)CCC314 (centres undefined) [Naltriben methanesulfonate] | 105
